# In PubChem BioAssay (NCI):
# This is part of a sample that, as a whole, favours compounds with a hit. Of some 83,000 tested, about 20% had one in any assay.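 Method: cells in 96-well plates; compound added at one concentration; 48 h incubation; percent growth measured; values under 10 scored active.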 Values without a mark were called inactive. The source made the active and inactive calls.
# System: MDA-MB-468 breast
# Assay: NCI-60 one-dose screen, 48 h (100 = growth as untreated, 0 = no growth, -100 = all killed)
# Settings: 10 µM unless noted
row,SMILES,growth
1,Cc1nc(N)nc2c1CCC(Nc1ccccc1)S2 (centres undefined),100%
2,N=c1c2c(-c3ccccc3)c(-c3ccccc3)n(Cc3ccccc3)c2ncn1CCCO,-0.433% (active)
3,COc1cc2c(cc1O)CCN1C[C@@H](CC(C)C)[C@@H](O)C[C@@H]21,103%
4,COCCNC(=O)Cc1cc(-c2ccc(Cl)cc2)n(-c2ccccc2)c1C,73%
5,C=C(C)[C@@H]1CC[C@]2(CN)CC[C@]3(C)[C@H](CC[C@@H]4[C@@]5(C)CCC(=O)NC(C)(C)[C@@H]5CC[C@]43C)[C@@H]12,35.5%
6,NC(=O)c1c(NC(=O)c2ccccn2)sc2c1CCC(=O)C2,6.36% (active)
7,Oc1ccc(N=Cc2ccccc2)cc1,53.9%
8,N#Cc1nc(-c2ccc(F)cc2)oc1S(=O)(=O)N1CCOCC1,29%
9,COc1ccc(-n2cnc3c(sc4ncc(Cl)cc43)c2=O)cc1,93.1%
10,CC(=O)c1sc(-c2ccccc2)cc1N,91.7%
11,O=C1C(Cl)=C(NCCCN(CCCNC2=C(Cl)C(=O)c3ccccc3C2=O)C2=C(Cl)C(=O)c3ccccc3C2=O)C(=O)c2ccccc21,-7.83% (active)
12,Nc1c(C(=O)Nc2ccccc2Cl)sc2nc3c(cc12)CN(Cc1ccccc1)CC3,102%
13,CCCCCCCCCCCCNC(=O)N[C@H](C(=O)N[C@H]1/C=C/CCNC(=O)/C=C/[C@H](C)NC1=O)C(C)C,-66.6% (active)
14,CCN(CC)S(=O)(=O)c1ccc(NC(=O)CSc2nnc(C)n2-c2ccccc2)cc1,90.6%
